Rev-erbA mod: modulators of human Rev-erb alpha DNA binding | P20393 | Rev-erbα–FITC-DNA binding, fluorescence polarization, 90 min | activity, % at 10 µM | 370,000 tested, 0.79% active;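 active = activity above about 14%, limit read from the data; passing the limit was not always enough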;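 also: 0% = DMSO wells with 35 nM protein and 100% = DMSO wells with 750 nM protein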
Target sequence (P20393 whole entry, looked up): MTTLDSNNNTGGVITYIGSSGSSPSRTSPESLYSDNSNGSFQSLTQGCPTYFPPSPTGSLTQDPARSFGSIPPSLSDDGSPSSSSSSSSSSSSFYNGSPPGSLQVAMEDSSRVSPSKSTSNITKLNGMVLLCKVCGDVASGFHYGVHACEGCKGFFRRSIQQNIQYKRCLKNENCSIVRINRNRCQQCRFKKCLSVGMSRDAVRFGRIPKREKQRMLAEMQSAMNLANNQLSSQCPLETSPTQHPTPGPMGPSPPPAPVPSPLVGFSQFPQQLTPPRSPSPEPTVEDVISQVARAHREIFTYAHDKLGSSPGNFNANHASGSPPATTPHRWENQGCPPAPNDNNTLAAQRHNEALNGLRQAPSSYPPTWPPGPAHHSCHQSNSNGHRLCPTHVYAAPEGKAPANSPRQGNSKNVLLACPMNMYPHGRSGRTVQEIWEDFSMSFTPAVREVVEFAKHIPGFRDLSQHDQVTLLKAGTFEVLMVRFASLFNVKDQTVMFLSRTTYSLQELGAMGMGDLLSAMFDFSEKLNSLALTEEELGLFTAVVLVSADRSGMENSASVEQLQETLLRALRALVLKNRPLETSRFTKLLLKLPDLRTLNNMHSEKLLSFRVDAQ
RAM inhibit: yeast RAM network inhibition; S. cerevisiae dse1pr::URA3 reporter, 5-FOA growth OD615, 2 d; analog-sensitive cbk1-as2 kinase mutant strain; inhibition, % at 50 µM; 190,000 tested, 1.8% active; AID 868;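 active = inhibition above a set limit, 3 SD over mean compound inhibition, cut at about 8.4% in these data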;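 also: 0% = DMSO-only wells with no growth and 100% = 10 µM 1-NA-PP1 full growth; inhibition rescues growth on 5-FOA so higher OD means more RAM inhibition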
EP2 modulator: modulates human prostaglandin E2 receptor EP2 signaling. P43116. EP2-expressing cells, cAMP HTRF FRET, PGE2 co-stimulation. induction, % at 25 µM. 260,000 tested, 0.83% active;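 active = compounds whose cAMP rise, as percent of the full-agonist control response, exceeds 60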;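 also: rat C6 glioma line stably carrying human EP2 under a CMV promoter; the protocol text gives 20 µM as final concentration; 100% = response of wells given 1 µM PGE2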
PGE2 EP2 inh: EP2 receptor (human) inhibition; C6 glioma cells expressing human EP2, cAMP TR-FRET; cells stimulated with saturating PGE2; AID 1422; 260,000 tested, 0.52% active; inhibition, % at 25 µM; P43116;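 active = percent inhibition above 40 after rounding to a whole number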;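 also: rat C6 glioma host cells with rolipram phosphodiesterase inhibitor present; the protocol text gives 20 µM as final concentration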
SKN-1 block: blocks SKN-1 activity in C. elegans; inhibition, % at 21.8 µM; 360,000 tested, 0.49% active; AID 624304; C. elegans VP596 Pgst-4::GFP/RFP ratio, acrylamide-induced, 24 h;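 active = interference check ratio from 0.5 to 1.5 plus GFP to RFP signal ratio inhibition reaching or exceeding a fixed threshold, cut at about 30% in these data, passing the limit was not always enough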
PG9 binder: PG9 antibody binding by small molecule; TR-FRET gp120-PG9 antibody binding; inhibition, % at 6.7 µM; 360,000 tested, 0.43% active; AID 624416; in the data active = inhibition above about 8.5%
RAM 5-FOA: restores 5-FOA growth of efflux-deficient yeast. S. cerevisiae efflux-deficient reporter strain, 5-FOA growth OD615, 2 days. AID 1305. 1,200 tested, under 10 active. max inhibition, %. shares compounds with RAM inhibit; call rule not given here;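 also: plate controls were vehicle for no effect and reference inhibitor for full effect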
* hit, by the source's call. An excerpt weighted towards active compounds, which were near 2.9% of everything screened.

Screening COc1cccc(C(O)CN2CCC(O)(c3ccccc3C)CC2)c1 (stereo not drawn) returned EP2 modulator -58 and PGE2 EP2 inh 8.
`CCOc1ccc(-c2nc(CCl)cs2)cc1` gave Rev-erbA mod -4, RAM inhibit 0, EP2 modulator -25, PGE2 EP2 inh 4, SKN-1 block 17 and PG9 binder -1.
`O=C(NCc1ccc(F)cc1)c1ccc(S(=O)(=O)Nc2cccc(C(F)(F)F)c2)cc1` gave Rev-erbA mod 1, RAM inhibit 13*, EP2 modulator -13, PGE2 EP2 inh 4, SKN-1 block 8, PG9 binder -2 and RAM 5-FOA 2.
`CC1=CC(C)(C)n2c(O)c(N=NC(N)=S)c3cccc1c32` gave Rev-erbA mod 0, RAM inhibit 13*, EP2 modulator 24, PGE2 EP2 inh 7, SKN-1 block 8, PG9 binder 2 and RAM 5-FOA 5.
Screening Cc1ccc(/C=C/C(=O)Nc2ccc(Oc3ccccc3)cc2)o1 returned Rev-erbA mod -4, RAM inhibit 13*, EP2 modulator -48, PGE2 EP2 inh 3, SKN-1 block 6, PG9 binder 0 and RAM 5-FOA 4.
`CN(C)c1ccc(N=Nc2ccccc2C(=O)OCC(=O)Nc2ccccc2C(F)(F)F)cc1` gave Rev-erbA mod 24, RAM inhibit 20*, EP2 modulator 24, PGE2 EP2 inh 13, SKN-1 block 12, PG9 binder -1 and RAM 5-FOA 5.
For O=C(Nc1ccccc1N1CCOCC1)c1cccc([N+](=O)[O-])c1 the results were Rev-erbA mod 4, RAM inhibit 4, EP2 modulator 2, PGE2 EP2 inh 10, SKN-1 block 4 and PG9 binder -4.
For S=C(NCCC(c1ccccc1)c1ccccc1)Nc1cccc(Cl)c1 the results were Rev-erbA mod 2, RAM inhibit 14*, EP2 modulator -22, PGE2 EP2 inh 14, SKN-1 block 3, PG9 binder 0 and RAM 5-FOA 5.
For O=C(CCC1CCCCC1)Nc1ccccc1-c1ccccc1 the results were Rev-erbA mod -1, RAM inhibit 25*, EP2 modulator 32, PGE2 EP2 inh 5, SKN-1 block 15, PG9 binder -1 and RAM 5-FOA 5.
Screening CC(C)(C)OC(=O)NCCCCCNC(=O)c1[nH]cnc1C(=O)N[C@@H](Cc1ccccc1)C(=O)OCc1ccccc1 returned Rev-erbA mod 2, RAM inhibit 13*, EP2 modulator 6, PGE2 EP2 inh 13, SKN-1 block 18, PG9 binder -2 and RAM 5-FOA 7.
`Cn1ccnc1C1(O)CCN(C(=O)C2(c3ccc(Cl)cc3)CCCC2)CC1` gave EP2 modulator -4.
For Cc1ccc(CN(Cc2cc3cc(C)cc(C)c3[nH]c2=O)C(=O)NC2CCCCC2)cc1 the results were EP2 modulator 3 and PGE2 EP2 inh 10.
`Cc1ccc(S(=O)(=O)N2CCC(=O)N(C(COCc3ccc(C(F)(F)F)cc3)C(C)C)CC2)cc1` (stereo not drawn) gave RAM inhibit 12*, EP2 modulator 51, PGE2 EP2 inh 14, SKN-1 block -3 and RAM 5-FOA 1.
`COc1cccc(-c2nnc(SCC(=O)Nc3ccc(OC)c(OC)c3)n2N)c1` gave Rev-erbA mod 1, RAM inhibit 12*, EP2 modulator -2, PGE2 EP2 inh 4, SKN-1 block -6, PG9 binder -2 and RAM 5-FOA 3.
`CCOC(=O)C(=CNc1ccccc1Cl)C(=O)OCC` gave Rev-erbA mod -1, EP2 modulator 20, PGE2 EP2 inh 9, SKN-1 block 18 and PG9 binder -2.
For CC(Oc1ccc(-c2ccccc2)c(F)c1)c1ccn(S(=O)(=O)c2ccc(Br)cc2)n1 (stereo not drawn) the results were Rev-erbA mod 6, RAM inhibit 12*, EP2 modulator 28, PGE2 EP2 inh 7, SKN-1 block -17, PG9 binder 3 and RAM 5-FOA 3.
Screening COCCOC(=O)c1c(C)oc2ccc(OC(=O)c3c(OC)cccc3OC)cc12 returned Rev-erbA mod 2, RAM inhibit 12*, EP2 modulator -1, PGE2 EP2 inh 3, SKN-1 block -11, PG9 binder 0 and RAM 5-FOA 1.
For Cc1ccc(-c2cc(C(F)F)nc(N3CCC(C)CC3)n2)cc1 the results were Rev-erbA mod 2, RAM inhibit 12*, EP2 modulator 24, PGE2 EP2 inh 6, SKN-1 block 5, PG9 binder 0 and RAM 5-FOA 5.
For CC(=O)c1ccc(N(C(=O)CS(=O)CC(=O)Nc2ccc(F)cc2)C(C(=O)NC2CCCCC2)c2cccs2)cc1 (stereo not drawn) the results were Rev-erbA mod -2, RAM inhibit 18*, EP2 modulator 13, PGE2 EP2 inh 5, SKN-1 block 0, PG9 binder 0 and RAM 5-FOA 2.
Screening COc1ccc(C2CCN(CC(=O)NC3CCCC3)CC2)cc1 returned EP2 modulator -22 and PGE2 EP2 inh 5.
For O=C(CSc1ncnc2scc(-c3ccc(Cl)cc3)c12)Nc1ccccc1-c1ccccc1 the results were Rev-erbA mod 5.
Screening CCOC(=O)c1c(C)[nH]c(C)c1C(=O)COC(=O)/C=C/c1ccc(Cl)cc1 returned Rev-erbA mod 1, RAM inhibit 12*, EP2 modulator -7, PGE2 EP2 inh 8, SKN-1 block 3, PG9 binder -2 and RAM 5-FOA 1.
For COc1ccc(C(=O)N2CCN(Cc3ccccc3F)C[C@@H]2C(C)C)cc1OC the results were EP2 modulator -27.
`O=C(NC1CCN(C(=O)NCc2ccccc2)CC1)C1CCCCC1` gave EP2 modulator -23 and PGE2 EP2 inh 7.
Screening COc1cc(/C=N/Nc2ccc(Cl)cc2)ccc1OC(=O)c1cccs1 returned Rev-erbA mod 1, RAM inhibit 12*, EP2 modulator -9, PGE2 EP2 inh 5, SKN-1 block 0, PG9 binder 1 and RAM 5-FOA 3.
For Cc1sc2ncnc(SCC(=O)N3CCc4ccccc43)c2c1C the results were EP2 modulator -9 and PGE2 EP2 inh 7.
Screening O=C(NCc1ccccc1F)c1ccc(S(=O)(=O)Nc2cccc(C(F)(F)F)c2)cc1 returned Rev-erbA mod 4, RAM inhibit 1, EP2 modulator -26, PGE2 EP2 inh 0, SKN-1 block 8 and PG9 binder 0.
